Measured values: the supplement of paper PMC10849652
Of roughly 7,900 targets only a part is listed; those with a hit were picked by preference. About 0.6% of all pairs of compound and target were hits.

Tests used:
Assay in all cases: log2 fold change, soluble protein after heating vs DMSO (PISA); higher = thermal stabilisation; K562 cells, 10 uM, 30 min; active = over 0.2 and 3.5 SD of the protein, either way, in both replicates (recomputed)
saracatinib = compound: CN1CCN(CCOc2cc(OC3CCOCC3)c3c(Nc4c(Cl)ccc5c4OCO5)ncnc3c2)CC1 [saracatinib]
Procedure, shortened: (§1)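 K562 cells at 2×10^6 cells/mL were exposed to 10 μM compound for 30 min, then aliquots were heated for 3 min across 48°C-58°C, pooled, and extracted in PBS containing 0.5% NP-40 at 4°C. The supernatant after 21,000xg for 90 min was taken as soluble protein and measured by TMTpro 16plex LC-MS/MS with channel sums equalised. Thermal stability is reported relative to control samples, with values from duplicates. Fold changes are given on a log2 scale.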

sotrastaurin = compound: CN1CCN(c2nc(C3=C(c4c[nH]c5ccccc45)C(=O)NC3=O)c3ccccc3n2)CC1 [sotrastaurin]
Procedure, shortened: as §1

alvocidib = compound: CN1CC[C@H](c2c(O)cc(O)c3c(=O)cc(-c4ccccc4Cl)oc23)[C@H](O)C1 [alvocidib]
Procedure, shortened: as §1

Tubastatin A = compound: CN1CCc2c(c3ccccc3n2Cc2ccc(C(=O)NO)cc2)C1 [Tubastatin A]
Procedure, shortened: as §1

[1] = compound: CNC(=O)C1=CC=CC=C1NC2=NC(=NC=C2Cl)NC3=C(C=C(C=C3)N4CCOCC4)OC
Procedure, shortened: as §1

defactinib = compound: CNC(=O)c1ccc(Nc2ncc(C(F)(F)F)c(NCc3nccnc3N(C)S(C)(=O)=O)n2)cc1 [defactinib]
Procedure, shortened: as §1

rucaparib = compound: CNCc1ccc(-c2[nH]c3cc(F)cc4c3c2CCNC4=O)cc1 [rucaparib]
Procedure, shortened: as §1

[2] = compound: CNc1nc(-c2ccc3c(N)n[nH]c3c2)cc(N2C[C@@H](C(=O)NC3CCCCC3)CC[C@H]2C)n1
Procedure, shortened: as §1

encorafenib = compound: COC(=O)N[C@@H](C)CNc1nccc(-c2cn(C(C)C)nc2-c2cc(Cl)cc(NS(C)(=O)=O)c2F)n1 [encorafenib]
Procedure, shortened: as §1

[3] = compound: COC(=O)[C@H](CCSC)NC(=O)C1=C(C=C(C=C1)NC[C@H](CS)N)C2=CC=CC=C2
Procedure, shortened: as §1

[4] = compound: COC1=CC=C(C=C1)CN2C=CC3=C2C=C(C=C3)C(=O)NO
Procedure, shortened: as §1

filanesib = compound: CON(C)C(=O)N1N=C(c2cc(F)ccc2F)S[C@@]1(CCCN)c1ccccc1 [filanesib]
Procedure, shortened: as §1

zotarolimus = compound: CO[C@H]1C[C@@H]2CC[C@@H](C)[C@@](O)(O2)C(=O)C(=O)N2CCCC[C@H]2C(=O)O[C@H]([C@H](C)C[C@@H]2CC[C@H](n3cnnn3)[C@H](OC)C2)CC(=O)[C@H](C)/C=C(\C)[C@@H](O)[C@@H](OC)C(=O)[C@H](C)C[C@H](C)/C=C/C=C/C=C/1C [zotarolimus]
Procedure, shortened: as §1

idasanutlin = compound: COc1cc(C(=O)O)ccc1NC(=O)[C@@H]1N[C@@H](CC(C)(C)C)[C@](C#N)(c2ccc(Cl)cc2F)[C@H]1c1cccc(Cl)c1F [idasanutlin]
Procedure, shortened: as §1

alisertib = compound: COc1cc(Nc2ncc3c(n2)-c2ccc(Cl)cc2C(c2c(F)cccc2OC)=NC3)ccc1C(=O)O [alisertib]
Procedure, shortened: as §1

[5] = compound: COc1cc2nc(-c3cc(F)ccc3O)nc(N[C@@H]3CNC[C@H]3C(C)(C)O)c2cc1OC
Procedure, shortened: as §1

gefitinib = compound: COc1cc2ncnc(Nc3ccc(F)c(Cl)c3)c2cc1OCCCN1CCOCC1 [gefitinib]
Procedure, shortened: as §1

[6] = compound: COc1cccc2cc(-c3nc([C@H]4CC[C@H](C(=O)O)CC4)n4ncnc(N)c34)[nH]c12
Procedure, shortened: as §1

lapatinib = compound: CS(=O)(=O)CCNCc1ccc(-c2ccc3ncnc(Nc4ccc(OCc5cccc(F)c5)c(Cl)c4)c3c2)o1 [lapatinib]
Procedure, shortened: as §1

pictilisib = compound: CS(=O)(=O)N1CCN(Cc2cc3nc(-c4cccc5[nH]ncc45)nc(N4CCOCC4)c3s2)CC1 [pictilisib]
Procedure, shortened: as §1

Measured: log2 fold change

VPS35L (UniProt Q7Z3J2)
UniProt Q7Z3J2, sequence (Q7Z3J2 whole entry, looked up): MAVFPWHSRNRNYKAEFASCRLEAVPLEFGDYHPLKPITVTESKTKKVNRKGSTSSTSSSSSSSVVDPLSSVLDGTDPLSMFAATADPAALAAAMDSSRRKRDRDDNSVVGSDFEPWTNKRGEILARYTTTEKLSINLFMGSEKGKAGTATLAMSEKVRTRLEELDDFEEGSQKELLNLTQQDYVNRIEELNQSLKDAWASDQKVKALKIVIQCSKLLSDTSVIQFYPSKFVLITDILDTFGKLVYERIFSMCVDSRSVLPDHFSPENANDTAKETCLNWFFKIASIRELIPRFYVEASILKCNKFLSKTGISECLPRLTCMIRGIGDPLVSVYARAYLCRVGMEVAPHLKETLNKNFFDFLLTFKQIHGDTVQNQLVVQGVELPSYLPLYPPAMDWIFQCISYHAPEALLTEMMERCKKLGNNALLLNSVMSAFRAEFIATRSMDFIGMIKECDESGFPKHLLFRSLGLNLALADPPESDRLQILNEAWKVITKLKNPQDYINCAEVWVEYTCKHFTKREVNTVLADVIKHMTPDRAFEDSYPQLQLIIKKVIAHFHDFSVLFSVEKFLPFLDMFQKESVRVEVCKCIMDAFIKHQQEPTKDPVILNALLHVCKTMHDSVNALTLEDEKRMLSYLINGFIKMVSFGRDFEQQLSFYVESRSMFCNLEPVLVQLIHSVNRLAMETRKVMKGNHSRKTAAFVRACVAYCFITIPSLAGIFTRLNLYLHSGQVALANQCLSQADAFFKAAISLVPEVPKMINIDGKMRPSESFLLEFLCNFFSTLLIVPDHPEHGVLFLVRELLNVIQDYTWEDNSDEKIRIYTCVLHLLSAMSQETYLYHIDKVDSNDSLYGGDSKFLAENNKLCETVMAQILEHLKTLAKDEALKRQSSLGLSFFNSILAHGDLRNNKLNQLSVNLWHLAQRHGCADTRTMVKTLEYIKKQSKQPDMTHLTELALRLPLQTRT
inactive: saracatinib 0.013 | sotrastaurin -0.141 | alvocidib 0.17 | Tubastatin A -0.015 | [1] -0.016 | defactinib -0.081 | rucaparib 0.018 | [2] 0.045 | encorafenib -0.001 | [3] -0.037 | [4] 0.028 | filanesib 0.049 | zotarolimus -0.016 | idasanutlin -0.118 | alisertib 0.041 | [5] 0.058 | gefitinib 0.059 | [6] -0.032 | lapatinib -0.05 | pictilisib 0.061

WRB (UniProt O00258)
inactive: saracatinib -0.007 | sotrastaurin 0.075 | alvocidib 0.034 | Tubastatin A -0.051 | [1] -0.048 | defactinib 0.073 | rucaparib -0.003 | [2] -0.014 | encorafenib -0.057 | [3] 0.023 | [4] -0.036 | filanesib -0.041 | zotarolimus -0.019 | idasanutlin -0.032 | alisertib -0.031 | [5] -0.066 | gefitinib 0.012 | [6] 0.051 | lapatinib 0.03 | pictilisib 0.094

VPS33B (UniProt Q9H267)
UniProt Q9H267, sequence (Q9H267 whole entry, looked up): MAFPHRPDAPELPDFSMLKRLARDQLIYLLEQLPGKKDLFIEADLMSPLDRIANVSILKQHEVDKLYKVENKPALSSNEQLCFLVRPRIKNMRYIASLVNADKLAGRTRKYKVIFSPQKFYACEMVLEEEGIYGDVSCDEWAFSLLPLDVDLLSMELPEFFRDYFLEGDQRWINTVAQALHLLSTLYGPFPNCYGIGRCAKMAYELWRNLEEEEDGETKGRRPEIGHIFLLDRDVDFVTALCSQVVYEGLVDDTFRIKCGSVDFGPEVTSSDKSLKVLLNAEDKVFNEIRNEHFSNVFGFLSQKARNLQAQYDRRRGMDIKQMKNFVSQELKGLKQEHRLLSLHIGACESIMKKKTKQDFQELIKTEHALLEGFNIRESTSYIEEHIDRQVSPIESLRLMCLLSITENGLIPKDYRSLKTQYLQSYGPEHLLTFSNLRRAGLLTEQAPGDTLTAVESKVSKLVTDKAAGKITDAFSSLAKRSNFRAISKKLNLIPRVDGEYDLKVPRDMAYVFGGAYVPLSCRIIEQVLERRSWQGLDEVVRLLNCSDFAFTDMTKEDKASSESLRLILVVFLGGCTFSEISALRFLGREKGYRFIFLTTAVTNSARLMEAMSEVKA
inactive: saracatinib -0.088 | sotrastaurin -0.117 | alvocidib -0.008 | Tubastatin A 0.039 | [1] -0.071 | defactinib -0.078 | rucaparib 0.196 | [2] 0.052 | encorafenib 0.111 | [3] -0.058 | [4] 0.027 | filanesib 0.011 | zotarolimus 0.026 | idasanutlin -0.036 | alisertib -0.116 | [5] -0.046 | gefitinib 0.118 | [6] -0.147 | lapatinib 0.011 | pictilisib -0.035

UTP14A (UniProt Q9BVJ6)
UniProt Q9BVJ6, sequence (Q9BVJ6 whole entry, looked up): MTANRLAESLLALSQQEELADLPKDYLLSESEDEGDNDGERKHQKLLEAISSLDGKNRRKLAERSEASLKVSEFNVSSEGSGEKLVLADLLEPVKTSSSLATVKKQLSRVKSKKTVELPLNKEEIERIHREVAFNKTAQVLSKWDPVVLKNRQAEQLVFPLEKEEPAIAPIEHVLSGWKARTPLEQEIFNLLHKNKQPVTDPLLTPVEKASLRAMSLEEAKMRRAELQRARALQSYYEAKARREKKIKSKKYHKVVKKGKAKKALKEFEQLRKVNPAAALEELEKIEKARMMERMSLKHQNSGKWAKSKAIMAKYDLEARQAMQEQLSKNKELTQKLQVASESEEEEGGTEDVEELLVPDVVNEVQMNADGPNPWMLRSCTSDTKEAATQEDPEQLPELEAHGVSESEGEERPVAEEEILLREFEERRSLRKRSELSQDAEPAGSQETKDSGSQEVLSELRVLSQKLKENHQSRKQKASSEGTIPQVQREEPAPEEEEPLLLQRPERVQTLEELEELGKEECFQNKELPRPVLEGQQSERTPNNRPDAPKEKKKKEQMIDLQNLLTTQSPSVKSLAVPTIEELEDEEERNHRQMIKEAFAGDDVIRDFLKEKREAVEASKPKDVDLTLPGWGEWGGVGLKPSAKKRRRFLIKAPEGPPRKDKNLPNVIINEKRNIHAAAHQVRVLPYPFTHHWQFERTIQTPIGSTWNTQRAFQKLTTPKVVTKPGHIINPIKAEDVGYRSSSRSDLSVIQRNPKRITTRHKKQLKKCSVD
inactive: saracatinib -0.023 | sotrastaurin -0.017 | alvocidib 0.077 | Tubastatin A 0.163 | [1] 0.024 | defactinib 0.055 | rucaparib 0.15 | [2] 0.066 | encorafenib 0.124 | [3] 0.021 | [4] -0.114 | filanesib 0.336 | zotarolimus -0.022 | idasanutlin 0.161 | alisertib -0.077 | [5] -0.111 | gefitinib -0.062 | [6] -0.138 | lapatinib 0.156 | pictilisib -0.174

TOP2A isoform 4 (UniProt P11388)
inactive: saracatinib -0.168 | sotrastaurin 0.006 | alvocidib 0.261 | Tubastatin A 0.103 | [1] 0.102 | defactinib 0.438 | rucaparib 0.434 | [2] 0.273 | encorafenib 0.288 | [3] -0.086 | [4] 0.052 | filanesib 0.486 | zotarolimus 0.079 | idasanutlin 0.24 | alisertib -0.144 | [5] -0.029 | gefitinib -0.042 | [6] -0.4 | lapatinib 0.13 | pictilisib -0.071

TRIP10 isoform 2 (UniProt Q15642)
inactive: saracatinib 0.021 | sotrastaurin 0.151 | alvocidib 0 | Tubastatin A 0.051 | [1] -0.258 | defactinib -0.196 | rucaparib 0.071 | [2] -0.081 | encorafenib -0.147 | [3] -0.246 | [4] -0.032 | filanesib -0.213 | zotarolimus 0.013 | idasanutlin 0.128 | alisertib -0.029 | [5] 0.109 | gefitinib 0.062 | [6] -0.09 | lapatinib -0.083 | pictilisib 0.06

USP25 isoform 3 (UniProt Q9UHP3)
inactive: saracatinib 0.045 | sotrastaurin -0.003 | alvocidib -0.031 | Tubastatin A 0.061 | [1] 0.044 | defactinib -0.045 | rucaparib 0.019 | [2] -0.028 | encorafenib 0.01 | [3] -0.033 | [4] -0.011 | filanesib 0.037 | zotarolimus 0.014 | idasanutlin -0.039 | alisertib 0.027 | [5] 0.004 | gefitinib 0.032 | [6] 0.022 | lapatinib 0.001 | pictilisib 0.018

USP7 (UniProt Q93009)
UniProt Q93009, sequence (Q93009 whole entry, looked up): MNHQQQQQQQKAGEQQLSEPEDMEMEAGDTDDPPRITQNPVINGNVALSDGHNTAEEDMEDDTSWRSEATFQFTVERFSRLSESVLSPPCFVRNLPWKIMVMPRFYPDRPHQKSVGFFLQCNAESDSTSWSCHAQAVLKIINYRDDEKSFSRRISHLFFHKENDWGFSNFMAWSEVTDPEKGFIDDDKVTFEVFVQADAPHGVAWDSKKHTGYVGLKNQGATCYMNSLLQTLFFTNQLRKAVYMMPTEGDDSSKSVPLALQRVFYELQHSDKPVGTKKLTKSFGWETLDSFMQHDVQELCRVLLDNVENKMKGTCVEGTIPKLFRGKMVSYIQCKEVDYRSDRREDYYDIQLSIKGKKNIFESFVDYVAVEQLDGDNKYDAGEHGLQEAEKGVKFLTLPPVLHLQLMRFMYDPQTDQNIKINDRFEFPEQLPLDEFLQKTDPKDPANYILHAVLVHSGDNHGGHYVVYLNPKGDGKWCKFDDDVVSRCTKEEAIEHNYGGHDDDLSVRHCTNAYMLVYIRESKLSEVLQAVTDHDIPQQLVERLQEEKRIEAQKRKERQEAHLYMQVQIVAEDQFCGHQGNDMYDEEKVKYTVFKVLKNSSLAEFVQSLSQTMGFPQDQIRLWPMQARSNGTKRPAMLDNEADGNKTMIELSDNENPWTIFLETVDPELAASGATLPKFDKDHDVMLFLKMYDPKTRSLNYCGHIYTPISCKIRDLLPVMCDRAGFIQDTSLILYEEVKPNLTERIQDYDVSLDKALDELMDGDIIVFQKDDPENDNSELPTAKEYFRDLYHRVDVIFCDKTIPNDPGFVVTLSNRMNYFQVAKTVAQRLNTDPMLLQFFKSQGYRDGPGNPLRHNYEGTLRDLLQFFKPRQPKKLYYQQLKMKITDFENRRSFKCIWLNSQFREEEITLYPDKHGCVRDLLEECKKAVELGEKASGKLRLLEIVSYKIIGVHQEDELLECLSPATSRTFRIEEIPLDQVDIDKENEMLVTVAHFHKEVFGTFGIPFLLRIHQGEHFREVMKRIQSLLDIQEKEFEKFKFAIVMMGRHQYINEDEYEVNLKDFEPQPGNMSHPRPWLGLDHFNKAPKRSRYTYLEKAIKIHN
inactive: saracatinib -0.087 | sotrastaurin -0.083 | alvocidib -0.147 | Tubastatin A 0.023 | [1] -0.106 | defactinib -0.104 | rucaparib 0.03 | [2] 0.152 | encorafenib 0.057 | [3] -0.06 | [4] 0.034 | filanesib -0.14 | zotarolimus -0.007 | idasanutlin -0.053 | alisertib 0.144 | [5] 0.039 | gefitinib 0.04 | [6] 0.019 | lapatinib -0.029 | pictilisib 0.002

TXNRD1 (UniProt Q16881)
UniProt Q16881, sequence (Q16881 whole entry, looked up): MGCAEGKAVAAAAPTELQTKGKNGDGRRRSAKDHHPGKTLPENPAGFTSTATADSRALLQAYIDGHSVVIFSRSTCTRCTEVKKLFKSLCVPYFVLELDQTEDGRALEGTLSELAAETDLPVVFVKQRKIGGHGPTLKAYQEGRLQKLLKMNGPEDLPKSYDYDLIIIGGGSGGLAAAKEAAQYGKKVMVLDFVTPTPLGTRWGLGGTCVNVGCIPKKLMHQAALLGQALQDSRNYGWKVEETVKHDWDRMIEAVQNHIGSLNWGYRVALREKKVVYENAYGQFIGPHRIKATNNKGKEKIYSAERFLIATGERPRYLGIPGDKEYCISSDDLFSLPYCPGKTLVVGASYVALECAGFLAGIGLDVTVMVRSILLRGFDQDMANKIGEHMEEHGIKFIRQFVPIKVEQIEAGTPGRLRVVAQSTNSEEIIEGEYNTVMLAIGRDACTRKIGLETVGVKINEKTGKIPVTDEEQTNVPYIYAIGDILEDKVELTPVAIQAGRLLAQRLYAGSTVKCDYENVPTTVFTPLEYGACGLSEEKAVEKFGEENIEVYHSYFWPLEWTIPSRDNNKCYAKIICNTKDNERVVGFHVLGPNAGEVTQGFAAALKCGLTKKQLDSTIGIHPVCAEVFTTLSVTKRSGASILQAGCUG
inactive: saracatinib -0.012 | sotrastaurin 0.058 | alvocidib -0.05 | Tubastatin A -0.001 | [1] 0.022 | defactinib -0.015 | rucaparib -0.113 | [2] 0.032 | encorafenib -0.033 | [3] -0.001 | [4] 0.018 | filanesib -0.101 | zotarolimus 0.006 | idasanutlin -0.144 | alisertib -0.012 | [5] -0.023 | gefitinib 0.026 | [6] 0.052 | lapatinib -0.055 | pictilisib 0.062

WDR18 (UniProt Q9BV38)
UniProt Q9BV38, sequence (Q9BV38 whole entry, looked up): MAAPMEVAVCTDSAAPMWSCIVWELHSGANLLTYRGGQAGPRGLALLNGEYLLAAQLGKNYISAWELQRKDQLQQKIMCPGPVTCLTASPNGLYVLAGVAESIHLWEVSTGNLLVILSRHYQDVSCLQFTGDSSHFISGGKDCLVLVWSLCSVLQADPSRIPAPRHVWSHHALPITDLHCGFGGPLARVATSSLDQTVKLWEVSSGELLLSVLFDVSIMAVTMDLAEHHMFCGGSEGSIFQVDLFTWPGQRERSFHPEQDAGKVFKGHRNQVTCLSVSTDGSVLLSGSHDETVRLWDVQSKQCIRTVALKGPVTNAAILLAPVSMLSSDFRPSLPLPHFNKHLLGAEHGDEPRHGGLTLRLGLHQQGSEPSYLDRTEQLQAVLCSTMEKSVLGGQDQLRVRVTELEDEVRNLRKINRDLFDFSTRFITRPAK
inactive: saracatinib 0.057 | sotrastaurin -0.001 | alvocidib -0.027 | Tubastatin A 0.008 | [1] -0.032 | defactinib -0.051 | rucaparib -0.009 | [2] -0.038 | encorafenib 0.001 | [3] 0.003 | [4] -0.04 | filanesib 0.02 | zotarolimus -0.024 | idasanutlin 0.039 | alisertib -0.041 | [5] 0.056 | gefitinib 0.024 | [6] 0.035 | lapatinib 0.005 | pictilisib -0.004

VTI1A (UniProt Q96AJ9)
inactive: saracatinib 0.101 | sotrastaurin 0.027 | alvocidib -0.002 | Tubastatin A -0.028 | [1] 0.095 | defactinib -0.03 | rucaparib -0.058 | [2] -0.042 | encorafenib -0.001 | [3] 0.07 | [4] 0.014 | filanesib -0.015 | zotarolimus -0.024 | idasanutlin -0.023 | alisertib -0.039 | [5] -0.003 | gefitinib 0.024 | [6] 0 | lapatinib 0.021 | pictilisib -0.022

XPNPEP3 (UniProt Q9NQH7)
UniProt Q9NQH7, sequence (Q9NQH7 whole entry, looked up): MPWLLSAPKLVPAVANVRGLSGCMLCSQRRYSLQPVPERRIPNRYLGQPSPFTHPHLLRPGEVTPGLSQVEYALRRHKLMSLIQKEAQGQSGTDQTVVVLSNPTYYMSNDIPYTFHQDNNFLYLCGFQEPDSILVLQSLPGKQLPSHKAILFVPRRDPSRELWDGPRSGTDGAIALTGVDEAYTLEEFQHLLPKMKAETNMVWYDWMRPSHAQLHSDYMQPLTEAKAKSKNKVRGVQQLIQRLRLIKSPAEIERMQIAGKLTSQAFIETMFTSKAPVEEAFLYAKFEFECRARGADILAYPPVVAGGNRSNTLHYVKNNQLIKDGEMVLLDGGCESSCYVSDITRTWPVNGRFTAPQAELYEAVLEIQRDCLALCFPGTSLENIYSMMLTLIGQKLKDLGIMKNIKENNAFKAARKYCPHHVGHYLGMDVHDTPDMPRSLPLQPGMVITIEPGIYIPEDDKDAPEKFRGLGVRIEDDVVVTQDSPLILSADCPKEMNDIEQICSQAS
inactive: saracatinib 0.022 | sotrastaurin -0.017 | alvocidib -0.029 | Tubastatin A -0.021 | [1] 0 | defactinib -0.033 | rucaparib -0.018 | [2] -0.035 | encorafenib -0.005 | [3] 0.038 | [4] -0.12 | filanesib -0.082 | zotarolimus -0.021 | idasanutlin -0.032 | alisertib -0.011 | [5] 0.027 | gefitinib -0.002 | [6] 0.078 | lapatinib -0.024 | pictilisib 0.027
